This is an account of results in PubChem BioAssay (NCATS).

Inconclusive results are not listed. Some compounds were tested as several samples or in several runs, with calls that do not always agree. Calls of active or inactive are those of the source. Calls follow the shape of the dose curve; as a rule, active = well fitted curve in the direction sought with a large enough effect; inconclusive = small, poorly fitted or top-dose-only effect, or another doubt; inactive = no such curve, though single readings can be large; an effect the other way counts as inactive or inconclusive.

Assay [1] deals with Glutathione peroxidase 1 (Homo sapiens) (UniProt P07203). In words: Primary qHTS Assay for Inhibitors of Recombinant Selenoprotein Glutathione Peroxidase 1 (GPX1) (AID 1845191). Also: nearly all actives have a fitted effect of over 65% in size. Also: potency is read from the fitted curve at half-maximal effect. As to activity, negative = inhibition: % is scaled to controls: 0 for no effect and ±100 for the full control effect. The note with it: recombinant GPX1, GR-coupled NADPH fluorescence, 15 min; series mostly up to 48.8 µM. In outline:
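Recombinant GPX1 (10 nM final) was preincubated with compound for 30 min at room temperature, then reacted with 1 mM GSH, 0.5 mM CHP, 0.5 mM NADPH and 100 nM glutathione reductase; NADPH fluorescence (340/450 nm) was read at 0 and 15 min.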

Assay [2] has as its target Phospholipid hydroperoxide glutathione peroxidase GPX4 (Homo sapiens) (UniProt P36969). In words: Primary qHTS Assay for Inhibitors of Recombinant Selenoprotein Glutathione Peroxidase 4 (GPX4) (AID 1845192). Also: nearly all actives have a fitted effect of over 65% in size. Also: potency is read from the fitted curve at half-maximal effect. As to activity change, negative = inhibition: % is scaled to controls: 0 for no effect and ±100 for the full control effect. The note with it: recombinant GPX4, GR-coupled NADPH fluorescence, 15 min; series mostly up to 50 µM. In outline:
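GR-coupled readout: 100 nM GR, 1 mM GSH, 0.5 mM NADPH; NADPH fluorescence (ex 340/em 450 nm) read at t=0 and after 15 min RT. GPX4 200 nM, preincubated 30 min with compound; substrate 0.5 mM CHP.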

Assay [3] can be described thus: Primary fluorescence-based thiol-reactive (MSTI) qHTS assay for identification of artifact compounds. (AID 1845221). Also: nearly all actives have a fitted effect of over 65% in size. Also: potency is read from the fitted curve at half-maximal effect.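 As to activity change, negative = thiol reactive: thiol-reactive compounds lower the probe fluorescence signal.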 The note with it: MSTI thiol-reactivity probe, 1 h; series mostly up to 53.8 µM. In outline: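 First, 4 uM MSTI in 2% DMSO/PBS pH 7.4 was dispensed; next, compounds were added; then plates sat 1 h at room temperature without light. Finally, emission at 598 nm was recorded.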

Assay [4] has as its system Nanoluciferase (engineered Oplophorus gracilirostris luciferase). Nature of the assay: Primary Nanoluciferase (NLuc) qHTS assay for identification of artifact compounds. (AID 1845222).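 Also: NLuc secreted into diluted conditioned medium of S16 cells; 0% = DMSO and -100% = no enzyme.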 The note with it: NLuc-conditioned medium, Nano-Glo luminescence, 5 min; series mostly up to 54.1 µM. In outline:
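Using secreted nanoluciferase in S16 culture medium (0.22 um filtered, 1:55 dilution), compounds were preincubated 15 min at RT. Signal was generated with Nano-Glo reagent (1:100) over 5 min.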

A short description of assay [5]: Primary redox qHTS assay for identification of artifact compounds. (AID 1845223).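 Also: 0% = DMSO and 100% = reference compound.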 The conditions noted are these: Amplex Red/HRP redox cycling with DTT, fluorescence; series mostly up to 53.8 µM. In outline: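 Amplex Red (25 uM) and HRP (250 mU/mL) in HBSS, with compounds for 15 min, then 250 uM DTT for 30 min, room temperature, dark. Fluorescence 525/598 nm read; normalized to DMSO and 10 uM DA3003; Hill fit.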

Assay [6] concerns the target Luciferin 4-monooxygenase (Photinus pyralis) (UniProt P08659). Nature of the assay: Primary firefly luciferase (FLuc) qHTS assay for identification of artifact compounds. (AID 1845220). Also: nearly all actives have a fitted effect of over 60% in size. Also: potency is read from the fitted curve at half-maximal effect.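 As to activity change, negative = inhibition: plate controls were DMSO vehicle for no effect and no enzyme for full effect.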 The note with it: purified firefly luciferase, luminescence, 5 min; series mostly up to 54.1 µM. In outline:
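In this counter-screen for luciferase artifacts, test compounds met substrate (10 uM each luciferin and ATP) before 10 nM enzyme started the reaction. Light output was measured 5 min later.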

Sequence of Phospholipid hydroperoxide glutathione peroxidase GPX4 (Homo sapiens) (P36969 whole entry, looked up): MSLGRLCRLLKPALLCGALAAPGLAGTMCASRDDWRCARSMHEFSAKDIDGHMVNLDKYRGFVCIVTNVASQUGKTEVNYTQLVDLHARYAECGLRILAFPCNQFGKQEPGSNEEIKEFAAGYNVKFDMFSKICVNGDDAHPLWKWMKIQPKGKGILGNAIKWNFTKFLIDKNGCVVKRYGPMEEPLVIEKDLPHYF
Sequence of Glutathione peroxidase 1 (Homo sapiens) (P07203 whole entry, looked up): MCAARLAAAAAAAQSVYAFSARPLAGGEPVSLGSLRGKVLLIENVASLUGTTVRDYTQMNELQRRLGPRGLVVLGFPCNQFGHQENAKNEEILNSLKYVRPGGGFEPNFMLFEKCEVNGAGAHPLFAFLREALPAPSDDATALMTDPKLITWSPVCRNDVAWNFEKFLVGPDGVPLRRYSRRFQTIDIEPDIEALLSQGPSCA

`Nc1nc2c(cnn2CCCc2ccc(O)cc2)c2nc(-c3ccco3)nn12`: the Potency entry in assay [1], in assay [2], in assay [3], in assay [4] and in assay [5] was “inactive” each time.

On to `Cc1ccc(O)cc1Nc1ccnc(Nc2cccc(C(N)=O)c2)n1`, for which the Potency entry in assay [1], in assay [2], in assay [3], in assay [4] and in assay [5] was “inactive” throughout.

For the molecule `C=C1CCC2C(C)(C(=O)O)CCCC2(C)C1CCC1=CCOC1=O` (stereo not drawn), the Potency result in assay [1], in assay [2], in assay [3], in assay [4] and in assay [5] was “inactive” each time.

On to `O=C(Nc1ccc(-c2ccc(Cl)c(Cl)c2)cc1)C1=C(O)c2ccccc2S(=O)(=O)N1`, for which the Potency entry in assay [1], in assay [2], in assay [3], in assay [4] and in assay [5] was “inactive” throughout.

Regarding `COc1cc(OC)c2c(=O)[nH]c(-c3cc(C)c(OCCO)c(C)c3)nc2c1`, the Potency entry in assay [1], in assay [2], in assay [3], in assay [4] and in assay [5] was “inactive” in each case.

`O=C(Nc1ccc2[nH]nc(-c3ccncc3)c2c1)[C@@H]1CCN(CC(=O)N2CCN(c3ccc(-c4ncccn4)cc3)CC2)C1`: the Potency result in assay [1], in assay [2], in assay [3], in assay [4] and in assay [5] was “inactive” in each case.

Take `CC(=O)O[C@@H]1[C@H](O[C@@H]2O[C@@H](CO)[C@H](O)[C@H]2O)[C@@H](O[C@@H]2O[C@@H](C)[C@H](O[C@@H]3OC[C@@H](O)[C@H](O)[C@H]3O)[C@@H](O)[C@H]2O)[C@H](OC(=O)[C@]23CCC(C)(C)C[C@H]2C2=CCC4[C@@]5(C)CC[C@H](O[C@@H]6O[C@H](C(=O)O)[C@@H](O)[C@H](O)[C@H]6O[C@@H]6O[C@H](CO)[C@H](O)[C@H](O)[C@H]6O)[C@@](C)(C=O)C5CC[C@@]4(C)[C@]2(C)C[C@H]3O)O[C@@H]1C` (stereo partly drawn): the outcome in assay [1] was “inactive [at 9.52 µM]”. The activity change, negative = inhibition in assay [2] is -0.242% [at 9.73 µM] (inactive). The activity change, negative = thiol reactive in assay [3] is 435% [at 11.5 µM] (inactive). In addition, in assay [4], the activity, negative = inhibition was 0% [at 11.6 µM] (inactive). Moreover, the redox activity (% of DA3003) in assay [5] is 9.67% [at 11.5 µM] (inactive).

On to `CC(C)=CCc1cc2c(cc1O)OC[C@H]1c3ccc(O)cc3O[C@@H]21`, for which the Potency entry in assay [1], in assay [2], in assay [4] and in assay [5] was “inactive” each time.

Turning to `O=C(NCC(=O)N1CCCC1)Nc1ccc2cnccc2c1`, the Potency entry in assay [1], in assay [6], in assay [3], in assay [4] and in assay [5] was “inactive” throughout.

In the case of `COc1ccc(-c2c(C)nn3c(NCCN4CCOCC4)cc(C)nc23)cc1OC`, the Potency entry in assay [1], in assay [6] and in assay [4] was “inactive” each time.

As to `COc1ccc2cc3c(NC(=O)c4ccco4)nn(C)c3nc2c1`, the Potency entry in assay [1], in assay [6], in assay [3] and in assay [5] was “inactive” in each case.

`Cn1ncnc1[C@@H]1c2n[nH]c(=O)c3cc(F)cc(c23)N[C@H]1c1ccc(F)cc1`: the Potency result in assay [1], in assay [6], in assay [3], in assay [4] and in assay [5] was “inactive” each time.

On to `CS(=O)(=O)Nc1cc2occ(NC=O)c(=O)c2cc1Oc1ccccc1`, for which the Potency in assay [2] was 18 µM (active) and inactive.

On to `C=C1/C(=C/C=C2\CCC[C@]3(C)[C@@H]([C@@H](C)OCCC(O)(CC)CC)CC[C@@H]23)C[C@@H](O)C[C@@H]1O`, for which the Potency entry in assay [1], in assay [6], in assay [3] and in assay [4] was “inactive” each time.

`CC(C)S(=O)(=O)c1ccc2nccc(Nc3ccc4scnc4c3)c2c1`: the Potency entry in assay [1], in assay [6], in assay [3], in assay [4] and in assay [5] was “inactive” throughout.

For `O=C(NCCN1CCN(c2cccc3ccc(O)cc23)CC1)c1ccc(F)cc1`, the Potency result in assay [1], in assay [2], in assay [4] and in assay [5] was “inactive” throughout.

Turning to `O=C(O)c1cc(N(Cc2ccc(C3CCCCC3)cc2)C(=O)c2ccc(Oc3ccccc3)cc2)ccc1O`, the Potency result in assay [1], in assay [6], in assay [3], in assay [4] and in assay [5] was “inactive” in each case.

Take `S=C(c1ccc(-c2ccc(Cl)c(Cl)c2)o1)N1CCCCC1`: the values for the Potency in assay [1] and in assay [6] were 25.5 µM (active) and 1.69 µM (active), respectively. Further, the Potency result in assay [4] and in assay [5] was “inactive” each time.

On to `Clc1cccc(COc2cncc(N3CCNCC3)n2)c1`, for which the Potency entry in assay [1], in assay [6], in assay [3], in assay [4] and in assay [5] was “inactive” in each case.

As to `CC(=O)S[C@@H]1CC2=CC(=O)CC[C@]2(C)[C@H]2CC[C@@]3(C)[C@@H](CC[C@@]34CCC(=O)O4)[C@H]12`, the Potency result in assay [2] is “inactive”.

Turning to `CN(C)C(=O)Nc1cc(-c2ccccc2)ccc1N(C)C`, the Potency entry in assay [1], in assay [4] and in assay [5] was “inactive” throughout. In addition, the Potency in assay [3] was 2.38 µM (active).

For `NCCCC[C@H](NC(=O)[C@@H]1CCCN1C(=O)[C@@H]1CSSC[C@H](N)C(=O)N[C@@H](Cc2ccc(O)cc2)C(=O)N[C@@H](Cc2ccccc2)C(=O)N[C@@H](CCC(N)=O)C(=O)N[C@@H](CC(N)=O)C(=O)N1)C(=O)NCC(N)=O`, the Potency in assay [2] was 17.8 µM (active).

As to `O=C(Nc1nc2ccc([N+](=O)[O-])cc2s1)C1CCCCC1`, the Potency entry in assay [1], in assay [2], in assay [4] and in assay [5] was “inactive” in each case.

For `CN[C@@H]1[C@H](O[C@H]2[C@H](O[C@@H]3[C@@H](O)[C@H](O)[C@@H](N=C(N)N)[C@H](O)[C@H]3N=C(N)N)O[C@@H](C)[C@]2(O)CO)O[C@@H](CO)[C@H](O)[C@H]1O`, the Potency result in assay [1], in assay [3], in assay [4] and in assay [5] was “inactive” each time.
